The campaign covered roughly 2,300 compounds. About 1,200 (52%) were called active. The rule behind the calls is not given here. So high a share suggests a set chosen from earlier hits. This is one part of the list. Entries with a potency or affinity are not part of this list.

A short description of the test: mammalian cell cytotoxicity, dose response, cytotoxicity control for M. tuberculosis inhibitor project (AID 435019).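 Note: lower values mean fewer viable cells so more cytotoxicity.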 Particulars: cytotoxicity counter-screen; series mostly up to 40 µM.
Consider `C=CCN(CC(=O)c1sc(C(=O)OCC)nc1C)c1cccc(Br)c1`, for which the call was inactive.

For `CCCCOC(=O)c1ccc(O)cc1`, the compound was classed as inactive. With `[O-][n+]1c2ccccc2c2n1CCN1CCOC21c1ccc(Cl)cc1` (configuration not stated) the entry was “inactive”; with `Cc1nonc1NC(=O)CSc1ccc(-c2ccccc2)nn1`, “inactive”; with `O=C(OCC(=O)c1cccs1)C1=COCCO1`, “inactive”. Take `COC(=O)COc1ccc(-c2nn(C)c(=O)c3ccccc23)cc1`: the compound was classed as inactive.

In the case of `CCCCn1nc(C(=O)Nc2ccccc2N2CCCC2)c2ccccc2c1=O`, the compound was classed as inactive. For `COc1cc(CNC(=O)CCCCCCC(C)C)ccc1O`, the call was inactive. With `COC(=O)Cn1nc(-c2ccccc2)c2cc(Cl)ccc21` the entry was “inactive”. Take `CC1=CC(=O)NP(=O)(Oc2ccc3ccccc3c2)N1` (configuration not stated): the compound was called inactive. With `CC(=O)Oc1ccc2occ(C(=O)c3cccs3)c2c1` the entry was “inactive”. Consider `Nc1nc2ccccc2n1/N=C/c1ccc(Br)cc1`, for which the outcome was inactive.

On to `CC(C)(C)Nc1nc(NC(C)(C)C)nc(-n2ccnc2)n1`, for which the compound was classed as inactive. Consider `CCOC(=O)CNC(=O)CNC(=O)c1nn(-c2ccc(OC)c(Cl)c2)c(=O)c2ccccc12`, for which the compound was classed as inactive. With `CCOC(=O)c1ccc(-n2c(CCC(=O)O)ccc2-c2cccs2)cc1` the entry was “inactive”; with `CC(C)OC(=O)c1ccc(N)cc1`, “inactive”; with `CCc1ccc(NC2=NCC(c3ccccc3)S2)cc1` (configuration not stated), “inactive”.

On to `CC(C)OC(=O)c1ccc(NC(=S)NC(=O)c2cncc(Br)c2)cc1`, for which the compound was called inactive. `Cc1[nH]nc(SCC(=O)NCc2ccccc2)c1[N+](=O)[O-]`: the call was inactive. As for `COc1ccc(-c2ccc(-c3noc(C(C)C)n3)c(OC)n2)cc1`, the result was inactive. With `Cc1ccc(Cl)cc1NC(=O)CN1CCN(S(=O)(=O)N2CCOCC2)CC1` the entry was “inactive”; with `Cc1ccc(C(=O)C2CCN(CC(=O)Nc3nc(C)cs3)CC2)cc1`, “inactive”. As to `CCCCNC(=S)N/N=C/c1cccc(OCC)c1O`, the compound was called inactive. Regarding `CCOC(=O)CN[C@H]1CCC2C3CC=C4C[C@@H](O)CC[C@]4(C)C3CC[C@@]21C` (some centres not stated), the call was inactive. With `Cc1ccc(C(=O)ONc2ccc(N=O)cc2)cc1` the entry was “inactive”; with `COc1ccc(NC(NC(=O)c2ccc(OC)cc2)C(Cl)(Cl)Cl)cc1` (configuration not stated), “inactive”. On to `CCOC(=O)c1nn(-c2ccc(C)cc2)c2nc(Nc3ccccc3)cc(=O)n12`, for which the call was inactive. `Cn1cnc(Sc2ncnc3nc[nH]c23)c1[N+](=O)[O-]`: the compound was classed as inactive.

Regarding `Cn1nc([N+](=O)[O-])nc1Sc1ccc(C(C)(C)C)cc1`, the result was inactive.

As to `Cc1cc(C)n(-c2cc(C(C)(C)C)nc3c(-c4ccccc4)cnn23)n1`, the result was inactive. In the case of `Cc1cc(-c2nnc3n2CCCCC3)c(C)n1-c1ccccc1`, the call was inactive. Consider `C/C(=N\N(Cc1ccccc1)c1ccccc1)c1ccncc1`, for which the result was inactive. With `CCOC(=O)CSc1nnc(-c2ccc(S(=O)(=O)NCc3cccs3)cc2)o1`, the result was inactive. With `Cn1c(=S)c2[nH]c(SCCN3CCCC3)nc2n(C)c1=O` the entry was “inactive”; with `CCOC(=O)CNc1ccc(C(=O)OCC)cc1[N+](=O)[O-]`, “inactive”.

Regarding `CCCc1cc(C(N)=S)ccn1`, the compound was called inactive. Regarding `CCCn1c(=N)n(CC(=O)c2ccc(OCC(=O)OC)cc2)c2ccccc21`, the compound was classed as inactive.

For the compound `Cc1ccc(S(=O)(=O)N2CCC(C(=O)OCc3ccccc3)CC2)cc1C`, the outcome was inactive. With `CCOC(=O)C1=NOC(CNc2ncc(C(F)(F)F)cc2Cl)C1` (configuration not stated) the entry was “inactive”; with `NC(=O)c1cccn1-c1ncc(C(F)(F)F)cc1Cl`, “inactive”; with `CCOC(=O)c1ccc(N=C2SC(C(=O)Nc3ccc(C(=O)O)cc3)CC(=O)N2Cc2cccs2)cc1` (configuration not stated), “inactive”. With `Cc1cc(C2=NNC(=NC3CCCCC3)SC2)c(C)n1-c1c(C)n(C)n(-c2ccccc2)c1=O` the entry was “inactive”.

In the case of `S=C(NCCN1CCOCC1)N/N=C/c1cccs1`, the result was inactive. Consider `Cc1ccc(C)c2nc(N3CCCC3)c(C#N)cc12`, for which the outcome was inactive.

Consider `Cc1nc(SCC(=O)NC2CCCCC2)[nH]c(=O)c1C`, for which the result was inactive.

Take `CCOC(=O)COc1ccc(C2CC(C)=NN2c2ccccc2)cc1` (configuration not stated): the call was inactive. With `CC1CCCC(C)N1C(=O)COC(=O)c1cc(-c2cccs2)nn1-c1ccccc1` (configuration not stated), the outcome was inactive. Regarding `O=C(CCN1C(=O)C2C3C=CC(C3)C2C1=O)Oc1ccc2ccccc2c1` (configuration not stated), the outcome was inactive. Turning to `O=C(COC(=O)C1CCN(c2ccc(C(F)(F)F)cn2)CC1)Nc1ccc(F)cc1[N+](=O)[O-]`, the compound was classed as inactive. Turning to `O=C(Cc1ccc(Nc2nc3ccc(Br)cc3[nH]2)cc1)NCCc1cccs1`, the compound was classed as inactive. With `Brc1cccc2sc(N3CCN(c4ccccc4)CC3)nc12` the entry was “inactive”; with `Cc1[nH]n(S(=O)(=O)Cc2ccccc2)c(=O)c1N=Nc1ccccc1Cl`, “inactive”; with `CN1CCN(c2c(F)cc3c(=O)c(C(=O)O)cn4c3c2OCN4C)CC1`, “inactive”.

On to `C=C(C)C1CC=C(CN2CCN(Cc3ccccc3)CC2)CC1` (configuration not stated), for which the outcome was inactive. With `Cc1cccc(C2=N/C(=C\c3cccs3)C(=O)O2)c1` the entry was “inactive”.

Regarding `Cn1c(=O)c2[nH]c(-c3ccc(S(=O)(=O)O)cc3)nc2n(C)c1=O`, the compound was classed as inactive. Regarding `C=CCOC(=O)COc1ccc2c(C)c(CC)c(=O)oc2c1`, the compound was classed as inactive. With `C/C(CCc1ccc2c(c1)OCO2)=N\NC(=S)NC(C)C` the entry was “inactive”; with `Cc1ccc(/C=N/NC(=S)NC(C)C)o1`, “inactive”. With `CCCCCCC[N+](CC)(CC)CCCCc1ccc(Cl)cc1` the entry was “inactive”; with `COc1cc(/C=N/N2CCOCC2)ccc1OCc1ccc(Cl)cc1`, “inactive”. As to `COc1ccccc1/C=C/C(=O)Nc1ccc(S(=O)(=O)Nc2cc(C)on2)cc1`, the compound was called inactive. With `COc1ccc(N=Cc2c(OC)ccc3ccccc23)cc1` the entry was “inactive”; with `Cc1cn(-c2ccc(Br)cc2)[nH]c1=O`, “inactive”; with `CN(C(=O)COC(=O)c1ccc([N+](=O)[O-])cc1Cl)C1CCCCC1`, “inactive”. With `COc1ccccc1N(O)C1CC(=O)N(c2ccc(Br)cc2)C1=O` (configuration not stated) the entry was “inactive”.

On to `O=C(OCC(=O)c1c[nH]c2ccccc12)c1cc(Br)ccc1O`, for which the compound was called inactive. With `COc1cccc(COC(=O)c2ccc3c(=O)n4c(nc3c2)CCC4)c1OC` the entry was “inactive”; with `C=CCn1c(N)cc(=O)nc1SC(CC)C(=O)Nc1ccc(C(C)=O)cc1` (configuration not stated), “inactive”. With `NC(=O)c1ccc(N=Cc2ccc([N+](=O)[O-])s2)cc1` the entry was “inactive”. With `CCN(CC)C(=S)SSC(=S)N(CC)CC` the entry was “inactive”; with `C/C(=C\C(=O)c1ccccc1)Nc1ccc(Cl)c(Br)c1`, “inactive”; with `O=C(CSCC(=O)Nc1ccc2ccccc2c1)NCc1ccccc1`, “inactive”. As for `COC(=O)C(C)Oc1cc(C)ccc1COc1ccc(-n2nc(C)n(C(F)F)c2=O)cc1` (configuration not stated), the call was inactive. For `CC1=NN(c2ccccc2)C(=O)/C1=C\c1c(C)[nH]n(-c2ccccc2)c1=O`, the result was inactive. With `Cc1[nH]n(-c2ccccc2)c(=S)c1C=NCCCN=Cc1c(C)[nH]n(-c2ccccc2)c1=S` the entry was “inactive”. Take `O=C(NC1CCN(C(=O)N2c3ccccc3Sc3ccccc32)CC1)c1ccccc1F`: the result was inactive. With `Oc1ccc(/C=N/NC(=S)N2CCOCC2)cc1` the entry was “inactive”. With `CC1CCN(c2nc(Cl)nc(Nc3ccc([N+](=O)[O-])cc3)n2)CC1`, the result was inactive. With `O=c1c2cc(Br)cc(Br)c2oc2nc3n(c(=O)c12)CCCS3` the entry was “inactive”; with `Cc1ccc(C2=NNC3(CCOC(C)(C)C3)S2)cc1` (configuration not stated), “inactive”; with `Cc1cccc2c1N(CCCOc1ccc(C(C)(C)C)cc1)C(=O)C2=O`, “inactive”. With `CCOc1ccc(N/C(C)=C/C(=O)c2ccc3c(c2)OCCO3)cc1` the entry was “inactive”; with `Cc1ccc(NN=C2c3ccccc3-c3ccccc32)cc1`, “inactive”; with `CC1(c2nnc(-c3ccncc3)o2)CC(c2ccccc2)=NO1` (configuration not stated), “inactive”.

In the case of `Cc1ccnc(NC(=O)COc2ccc3c(c2)CCC3)c1`, the outcome was inactive.

As for `O=C1C(Cl)=C(N2CCOCC2)C(=O)N1c1cccc(Cl)c1`, the compound was called inactive.

On to `O=C(CN1CCN(c2ccc(F)cc2)CC1)N1CCC(Cc2ccccc2)CC1`, for which the call was inactive. For `COc1ccc(/C=N/OCC(=O)OCC(=O)N(C)c2ccccc2)cc1`, the outcome was inactive. With `O=C1C2C(c3ccccc3)(C(=O)N1c1ccc(Cl)cc1)C2(c1ccccc1)c1ccccc1` (configuration not stated) the entry was “inactive”. Turning to `CC1(c2ccc(OC(F)F)cc2)NC(=O)N(CC(=O)c2ccc3c(c2)OCO3)C1=O` (configuration not stated), the result was inactive. As to `COc1ccc(NC2(c3ccc(Cl)cc3)C(=O)c3ccccc3C2=O)cc1`, the compound was classed as inactive. Regarding `COC(=O)CCn1c(C)cc(C(=O)COc2ccccc2C(N)=O)c1C`, the compound was classed as inactive. With `c1ccc(-c2ccccc2OCCCCn2ccnc2)cc1` the entry was “inactive”; with `CCCn1nnnc1NC(=O)c1ccc(C)cc1Cl`, “inactive”. Turning to `CCCc1cc2c(cc1NC(=O)c1ccccc1Cl)OCO2`, the outcome was inactive. With `Nc1nc(-c2cccc(F)c2)cs1` the entry was “inactive”; with `NC1=NC[C@H](Cc2ccc(O)cc2)N1CCc1cccc2ccccc12`, “inactive”. Turning to `CCOC(=O)CSC1=C(C#N)C(c2ccc(C)cc2)C2=C(CCCC2=O)N1` (configuration not stated), the outcome was inactive. Turning to `N#CC1=C(N)NC(SCC(=O)c2ccccc2)=C(C#N)C12CCCC2`, the result was inactive.

`CCOC(=O)CSc1nnc(NC(=O)c2ccc3c(c2)OCO3)s1`: the result was inactive. As for `C=C(C)C1CCC(C)=C1COC(=O)Nc1ccccc1` (configuration not stated), the compound was called inactive.

Consider `CC(C)C(=O)Nc1cccc(-c2nc3ccccc3c(=O)o2)c1`, for which the compound was called inactive. In the case of `Cc1ccc(C(=O)OCc2nnc(-c3ccccc3)o2)s1`, the call was inactive. Take `CCOC(=O)c1ccc(N2CC(O)=C(c3nc4ccccc4c(=O)[nH]3)C2=N)cc1`: the call was inactive. With `O=C(CSc1nn(-c2ccc(F)cc2)c(=S)s1)NCC1CCCO1` (configuration not stated) the entry was “inactive”; with `Cc1nn(-c2ccccc2)c(Cl)c1/C=N/NC(=O)c1ccc(CNc2ccccc2)o1`, “inactive”; with `Cc1ccc(C(=O)CCC(=O)OCC(=O)Nc2c(C)nn(-c3ccccc3)c2C)cc1`, “inactive”. In the case of `CCOC(=O)C(/C=C(\C#N)C(=O)OCC)=C(/N)N1CCN(c2ccc(Cl)cc2)CC1`, the result was inactive. With `CCN1CCN(c2oc(COc3ccc(-c4ccccc4)cc3)nc2C#N)CC1` the entry was “inactive”.

Consider `Clc1ccc(-c2cc3ccccc3nc2N2CCCC2)cc1`, for which the call was inactive.

Take `O=C1C2C(C(=O)N1/N=C/c1ccc([N+](=O)[O-])o1)C1C=CC2C12CC2` (configuration not stated): the compound was called inactive.
